This is an account of results in ChEMBL document CHEMBL3988442, “University of Dundee, Small-Polar-MMV Screening Library” (2021).

Each structure is given as a SMILES string. For some assays here: Potency and affinity values are given separately.

Holding throughout (parameters): scale not given: direction of the effect not stated beside the values
Experiment [1] concerns the target Protein translocase subunit SecA (Escherichia coli (strain K12)) (UniProt P10408). Briefly: Assay to Identify E. coli SecA ATPase Inhibitors. In kind it is functional. As to conditions: 30 µM.
Experiment [2] concerns the target T1, Ubiquitin-activating enzyme e1, putative (Leishmania donovani (strain BPK282A1)) (UniProt E9BSI1).
T1 sequence (whole entry): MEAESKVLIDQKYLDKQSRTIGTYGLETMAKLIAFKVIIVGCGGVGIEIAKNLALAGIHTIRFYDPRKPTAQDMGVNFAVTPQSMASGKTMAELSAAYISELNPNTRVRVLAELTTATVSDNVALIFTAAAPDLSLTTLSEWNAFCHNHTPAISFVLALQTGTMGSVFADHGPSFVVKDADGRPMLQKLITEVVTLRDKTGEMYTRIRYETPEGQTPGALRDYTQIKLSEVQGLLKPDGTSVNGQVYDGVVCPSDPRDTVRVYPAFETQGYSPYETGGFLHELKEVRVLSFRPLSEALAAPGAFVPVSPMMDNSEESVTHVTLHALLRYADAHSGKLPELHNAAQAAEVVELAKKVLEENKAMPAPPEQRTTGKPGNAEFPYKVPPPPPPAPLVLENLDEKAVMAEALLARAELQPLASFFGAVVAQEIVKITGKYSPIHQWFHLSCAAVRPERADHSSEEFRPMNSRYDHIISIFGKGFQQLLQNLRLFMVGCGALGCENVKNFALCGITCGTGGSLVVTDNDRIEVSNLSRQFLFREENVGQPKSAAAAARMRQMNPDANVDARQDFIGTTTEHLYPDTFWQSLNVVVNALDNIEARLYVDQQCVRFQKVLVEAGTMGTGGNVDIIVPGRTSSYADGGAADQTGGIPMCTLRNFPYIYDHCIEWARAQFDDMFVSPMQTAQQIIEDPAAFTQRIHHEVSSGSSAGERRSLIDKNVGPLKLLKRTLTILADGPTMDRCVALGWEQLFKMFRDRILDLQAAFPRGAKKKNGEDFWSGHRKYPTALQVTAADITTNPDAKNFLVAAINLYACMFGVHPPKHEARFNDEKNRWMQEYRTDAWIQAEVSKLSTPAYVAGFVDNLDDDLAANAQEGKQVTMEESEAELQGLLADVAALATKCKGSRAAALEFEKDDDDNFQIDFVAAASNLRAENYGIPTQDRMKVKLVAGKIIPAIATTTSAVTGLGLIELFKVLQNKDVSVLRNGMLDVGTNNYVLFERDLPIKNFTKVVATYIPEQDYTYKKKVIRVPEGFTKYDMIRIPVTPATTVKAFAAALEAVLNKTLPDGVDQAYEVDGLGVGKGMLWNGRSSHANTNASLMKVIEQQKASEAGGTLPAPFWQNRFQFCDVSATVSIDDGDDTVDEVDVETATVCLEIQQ
In words: Leishmania donovani Ubiquitin Activating Enzyme (LdE1). In kind it is functional. As to conditions: 30 µM.

The target in experiment [3] is Sialic acid-binding Ig-like lectin 9 (Homo sapiens) (UniProt Q9Y336). In words: Hs-Siglec9 ALPHAscreen SOP 20170721. To be noted: 10 µM. (In general: Bead proximity is the source of the signal in Alpha formats.)
Sequence of Sialic acid-binding Ig-like lectin 9 (Homo sapiens) (Q9Y336 whole entry): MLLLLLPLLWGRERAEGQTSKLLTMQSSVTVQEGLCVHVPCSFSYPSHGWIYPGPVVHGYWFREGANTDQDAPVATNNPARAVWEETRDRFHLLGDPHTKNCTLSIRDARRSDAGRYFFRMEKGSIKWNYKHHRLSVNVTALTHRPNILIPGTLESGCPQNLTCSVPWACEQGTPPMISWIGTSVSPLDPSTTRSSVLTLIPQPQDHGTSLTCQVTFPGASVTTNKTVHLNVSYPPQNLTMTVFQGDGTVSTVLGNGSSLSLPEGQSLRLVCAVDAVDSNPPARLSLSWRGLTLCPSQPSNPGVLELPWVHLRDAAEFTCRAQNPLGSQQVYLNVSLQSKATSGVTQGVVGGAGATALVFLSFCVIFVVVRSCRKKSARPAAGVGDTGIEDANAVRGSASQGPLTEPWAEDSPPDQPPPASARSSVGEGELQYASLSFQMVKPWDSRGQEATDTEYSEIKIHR
Experiment [4] deals with Trypanosoma cruzi. Briefly: Trypanosoma cruzi phosphomannomutase and mannose-1-phosphate guanylyltransferase assay. In kind it is functional. As to conditions: 10 µM.
Experiment [5] concerns the target T2, Arginase-2, mitochondrial (Homo sapiens) (UniProt P78540).
T2 sequence (whole entry): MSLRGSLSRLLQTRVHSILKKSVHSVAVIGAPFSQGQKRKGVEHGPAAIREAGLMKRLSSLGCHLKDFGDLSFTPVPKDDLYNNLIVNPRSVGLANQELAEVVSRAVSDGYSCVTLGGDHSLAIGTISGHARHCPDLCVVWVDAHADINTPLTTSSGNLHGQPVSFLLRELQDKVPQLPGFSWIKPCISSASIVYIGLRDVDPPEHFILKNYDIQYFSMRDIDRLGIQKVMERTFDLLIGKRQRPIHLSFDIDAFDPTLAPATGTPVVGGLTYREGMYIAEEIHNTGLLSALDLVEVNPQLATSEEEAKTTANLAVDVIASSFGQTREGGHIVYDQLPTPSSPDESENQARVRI
In words: in vitro enzyme assay to detect the production of urea directly proportional to the activity of Arginase II. Note: in the data most compounds retested in dose-response had high values. As to conditions: 33.3 µM. Type of experiment: functional.

Experiment [6] deals with T3, Proteasome subunit beta (Trypanosoma cruzi) (UniProt O96673).
T3 sequence (whole entry): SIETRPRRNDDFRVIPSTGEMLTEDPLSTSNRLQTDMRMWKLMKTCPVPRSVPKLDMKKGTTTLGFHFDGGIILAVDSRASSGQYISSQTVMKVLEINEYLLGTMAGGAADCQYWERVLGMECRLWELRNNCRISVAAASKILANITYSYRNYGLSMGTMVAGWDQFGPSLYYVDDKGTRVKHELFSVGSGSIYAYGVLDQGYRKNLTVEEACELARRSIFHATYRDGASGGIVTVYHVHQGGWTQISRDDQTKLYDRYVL
In words: Trypanosoma cruzi proteasome chymotrypsin-like activity (TcProtChymo) assay. Note: in the data most compounds retested in dose-response had high values. Type of experiment: functional. To be noted: 9.37 µM.

The species entered for experiment [7] is Homo sapiens. In words: To identify inhibition of the IFN signalling (Jak-Stat) pathway via expression of an eGFP reporter gene under the control of an IFN-stimulated response element (ISRE) containing MxA promoter. As to conditions: 30 µM. In kind it is functional. For orientation: A reporter such as luciferase makes a cellular process visible.
For experiment [8], the target named is T4, Tyrosyl-tRNA synthetase, putative (Trypanosoma cruzi (strain CL Brener)) (UniProt Q4DSP6).
T4 sequence (whole entry): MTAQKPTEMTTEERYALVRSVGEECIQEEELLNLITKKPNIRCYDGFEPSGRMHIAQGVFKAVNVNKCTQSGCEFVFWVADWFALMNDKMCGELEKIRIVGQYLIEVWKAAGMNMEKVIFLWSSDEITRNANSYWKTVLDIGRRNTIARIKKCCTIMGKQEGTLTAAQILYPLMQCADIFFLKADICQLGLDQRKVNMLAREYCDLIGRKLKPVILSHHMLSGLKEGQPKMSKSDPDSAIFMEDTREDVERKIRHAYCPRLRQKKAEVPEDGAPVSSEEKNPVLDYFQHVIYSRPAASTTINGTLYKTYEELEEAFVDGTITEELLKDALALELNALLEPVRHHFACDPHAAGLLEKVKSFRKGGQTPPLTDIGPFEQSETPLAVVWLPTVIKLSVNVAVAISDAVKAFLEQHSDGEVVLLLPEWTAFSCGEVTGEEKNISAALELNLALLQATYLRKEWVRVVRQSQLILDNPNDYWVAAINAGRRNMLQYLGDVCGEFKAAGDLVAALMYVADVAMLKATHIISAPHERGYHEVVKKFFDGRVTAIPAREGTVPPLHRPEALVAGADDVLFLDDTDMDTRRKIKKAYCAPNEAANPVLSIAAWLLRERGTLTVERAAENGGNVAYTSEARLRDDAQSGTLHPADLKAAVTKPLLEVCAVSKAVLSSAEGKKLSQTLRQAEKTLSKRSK
Briefly: Trypanosoma cruzi tyrosyl tRNA synthetase (TcYRS) _High Tyrosine SOP. Note: in the data most compounds retested in dose-response had high values. Type of experiment: functional. To be noted: 30 µM.

Experiment [9] deals with T4, Tyrosyl-tRNA synthetase, putative (Trypanosoma cruzi (strain CL Brener)). In words: Trypanosoma cruzi tyrosyl tRNA synthetase (TcYRS) SOP. To be noted: 30 µM. In kind it is functional.
Experiment [10] deals with Chromo domain-containing protein 1 (Saccharomyces cerevisiae (strain ATCC 204508 / S288c) (Baker's yeast)) (UniProt P32657). Briefly: ScCHD-1 Enzyme Inhibition Assay. Note: in the data most compounds retested in dose-response had high values. In kind it is functional. As to conditions: 30 µM.
Sequence of Chromo domain-containing protein 1 (Saccharomyces cerevisiae (strain ATCC 204508 / S288c) (Baker's yeast)) (P32657 whole entry, the tested form may be a part): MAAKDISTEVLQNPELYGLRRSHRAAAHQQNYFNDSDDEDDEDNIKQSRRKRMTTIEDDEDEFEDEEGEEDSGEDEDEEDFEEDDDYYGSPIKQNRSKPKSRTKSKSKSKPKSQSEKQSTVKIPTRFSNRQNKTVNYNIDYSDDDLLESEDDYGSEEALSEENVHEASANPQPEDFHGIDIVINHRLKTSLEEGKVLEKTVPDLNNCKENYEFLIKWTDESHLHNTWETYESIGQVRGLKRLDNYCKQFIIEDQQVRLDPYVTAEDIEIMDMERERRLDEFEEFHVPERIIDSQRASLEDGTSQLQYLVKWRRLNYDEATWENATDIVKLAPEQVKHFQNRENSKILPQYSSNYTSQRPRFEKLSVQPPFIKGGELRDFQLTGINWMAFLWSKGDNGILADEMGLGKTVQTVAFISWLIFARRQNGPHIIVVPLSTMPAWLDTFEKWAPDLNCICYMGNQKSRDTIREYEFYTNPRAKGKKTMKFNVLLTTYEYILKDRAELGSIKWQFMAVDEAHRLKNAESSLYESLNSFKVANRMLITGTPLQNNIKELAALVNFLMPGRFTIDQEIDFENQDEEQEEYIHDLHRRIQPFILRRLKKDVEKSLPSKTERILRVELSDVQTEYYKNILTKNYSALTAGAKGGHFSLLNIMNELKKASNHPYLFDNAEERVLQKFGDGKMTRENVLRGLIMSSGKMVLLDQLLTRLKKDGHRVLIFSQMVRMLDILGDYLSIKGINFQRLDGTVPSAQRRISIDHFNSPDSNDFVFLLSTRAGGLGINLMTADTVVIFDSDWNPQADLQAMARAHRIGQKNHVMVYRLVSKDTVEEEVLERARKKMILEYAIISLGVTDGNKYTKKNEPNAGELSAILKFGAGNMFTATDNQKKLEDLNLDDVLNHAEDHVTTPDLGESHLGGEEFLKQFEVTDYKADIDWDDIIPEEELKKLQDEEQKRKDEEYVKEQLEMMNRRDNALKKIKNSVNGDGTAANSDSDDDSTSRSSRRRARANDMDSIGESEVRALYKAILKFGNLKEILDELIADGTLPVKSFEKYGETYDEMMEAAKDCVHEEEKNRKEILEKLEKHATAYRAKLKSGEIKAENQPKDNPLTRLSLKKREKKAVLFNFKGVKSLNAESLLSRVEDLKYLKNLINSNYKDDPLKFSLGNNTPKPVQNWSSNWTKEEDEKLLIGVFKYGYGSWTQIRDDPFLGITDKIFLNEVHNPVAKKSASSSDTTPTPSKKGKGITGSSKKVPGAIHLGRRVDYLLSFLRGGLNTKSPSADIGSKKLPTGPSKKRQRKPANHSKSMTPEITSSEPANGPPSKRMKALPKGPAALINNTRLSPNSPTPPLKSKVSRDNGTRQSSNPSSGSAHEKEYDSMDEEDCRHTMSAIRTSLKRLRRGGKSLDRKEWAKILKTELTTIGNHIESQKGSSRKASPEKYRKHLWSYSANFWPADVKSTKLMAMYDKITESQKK

Sequence of Protein translocase subunit SecA (Escherichia coli (strain K12)) (P10408 whole entry): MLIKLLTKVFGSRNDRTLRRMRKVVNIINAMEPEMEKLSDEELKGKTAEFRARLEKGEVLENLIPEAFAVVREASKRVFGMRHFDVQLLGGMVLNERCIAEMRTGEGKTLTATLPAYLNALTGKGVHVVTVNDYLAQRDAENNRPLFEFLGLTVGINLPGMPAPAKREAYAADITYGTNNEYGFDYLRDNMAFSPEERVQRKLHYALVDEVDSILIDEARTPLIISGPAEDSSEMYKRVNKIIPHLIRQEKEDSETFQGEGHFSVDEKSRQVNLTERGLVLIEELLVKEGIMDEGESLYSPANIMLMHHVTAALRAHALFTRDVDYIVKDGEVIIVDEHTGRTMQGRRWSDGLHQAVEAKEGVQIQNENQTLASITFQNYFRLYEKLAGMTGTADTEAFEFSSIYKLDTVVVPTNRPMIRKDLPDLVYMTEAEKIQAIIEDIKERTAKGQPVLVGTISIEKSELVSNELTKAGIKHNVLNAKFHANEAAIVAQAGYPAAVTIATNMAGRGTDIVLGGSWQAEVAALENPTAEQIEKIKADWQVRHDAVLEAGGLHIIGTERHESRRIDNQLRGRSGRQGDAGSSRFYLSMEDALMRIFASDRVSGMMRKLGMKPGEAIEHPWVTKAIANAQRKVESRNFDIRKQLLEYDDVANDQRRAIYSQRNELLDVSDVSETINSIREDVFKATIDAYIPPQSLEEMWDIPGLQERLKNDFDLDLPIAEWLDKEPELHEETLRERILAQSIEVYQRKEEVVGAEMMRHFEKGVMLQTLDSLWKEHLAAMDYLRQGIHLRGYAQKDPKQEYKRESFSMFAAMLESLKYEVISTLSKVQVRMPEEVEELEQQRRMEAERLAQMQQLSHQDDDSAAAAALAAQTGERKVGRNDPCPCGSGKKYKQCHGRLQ

In the case of `Cc1cccnc1C(=O)N1CCCC(c2[nH]ncc2S(C)(=O)=O)C1` (stereo not given), the Percent Effect in experiment [1] is -0.892%; in experiment [2] it was 4%; in experiment [3], 0.0565%; in experiment [4], -4.54%; in experiment [5] it was 3.1%; in experiment [6], 0.985%. The Percent Effect in experiment [7] was 20%; in [8], 5.29%; in [9], 7.5%; in experiment [10] it was -20.1%.

As to `Cc1nn(C)c(N2CCOCC2)c1CNC1CCc2cc(F)ccc21` (stereo not given), the Percent Effect in experiment [1] was -1.4%; in experiment [2], 20.8%; in experiment [3] it was 4.82%; in experiment [4], -2.8%; in experiment [5], 11.7%; in experiment [6] it was 7.72%. The Percent Effect was 0.31% in [7], 6.86% in [8], 18.8% in experiment [9] and -4.69% in experiment [10].

Take `CCn1ccnc1CN1CCC(N(C)Cc2ncc(C)o2)C1` (stereo not given): the Percent Effect in [1] was -0.494%; in [2], 13.3%; in [3], -7.04%; in [4], -3.21%; in experiment [5], 3.1%; in experiment [6] it was 12.5%. Further, the Percent Effect in experiment [7] is 14.6%; in experiment [8], 10%; in experiment [9], 17.9%; in experiment [10], -11.2%.

Consider `CC(C)c1nn(C)c(N2CCOCC2)c1CNCC(=O)N(C)C`, for which the Percent Effect in [1] was -2.05%; in [2], 12.8%; in experiment [3] it was -8.89%; in experiment [4] it was 1.22%; in [5] it was 3.69%; in [6] it was 10.5%. The Percent Effect in experiment [7] is -5.7%; in experiment [8], 7.18%; in [9], 22.9%; in experiment [10] it was -5.02%.

With `COc1ccc(C)cc1C(C)NC(=O)NCCCn1cncn1` (stereo not given), the Percent Effect was -2.2% in experiment [1]; 18.7% in experiment [2]; 1.49% in experiment [3]; 1.81% in experiment [4]; 1.33% in [5]; 13.5% in experiment [6]. Further, the Percent Effect is 4.64% in experiment [7], 6.84% in experiment [8], 20.5% in experiment [9] and -10.3% in experiment [10].

Take `COCCOc1cccc(C(=O)N2CCCC(n3ccnc3C)C2)c1` (stereo not given): the Percent Effect in [1] is -2.56%; in experiment [2], 13%; in experiment [3], 8.18%; in experiment [4], 4.85%; in [5], -2.25%; in experiment [6] it was 0.877%. Moreover, the Percent Effect was 1.8% in experiment [7], 0% in experiment [8], 18.8% in experiment [9] and -12.3% in experiment [10].

With `Cc1nc(C2CCCN(C(=O)COCc3ccccc3Cl)C2)no1` (stereo not given), the Percent Effect in [1] was 1.44%; in experiment [2] it was -8%; in experiment [3] it was 4.56%; in experiment [4] it was -1.81%; in [5], 6.21%; in experiment [6], -7.72%. The Percent Effect is 10.8% in experiment [7], -1.58% in experiment [8], -5.13% in [9] and 3.49% in experiment [10].

Turning to `c1ccc(-n2ncc(CN3CCCC3Cn3cccn3)n2)cc1` (stereo not given), the Percent Effect is -6.8% in [1]; -13% in [2]; 24.4% in [3]; -2.61% in experiment [4]; -0.205% in [5]; 5.44% in experiment [6]. The Percent Effect in experiment [7] is 1.65%; in experiment [8] it was -1.96%; in experiment [9] it was -2.35%; in [10], 3.05%.

With `Cc1ccccc1CN(C)Cc1nc2c(cnn2C)c(=O)[nH]1`, the Percent Effect in experiment [1] is -0.754%; in [2] it was 10.3%; in experiment [3] it was -3.07%; in experiment [4] it was 1.41%; in [5], -0.82%; in [6], 16.8%. Also, the Percent Effect in experiment [7] is 7.6%; in [8], 8.13%; in [9], 18.1%; in [10], -3.59%.

In the case of `CC(C)N1CC(C(=O)NCc2ccnc(-n3cccn3)c2)CC1=O` (stereo not given), the Percent Effect is -1.72% in experiment [1]; 12.8% in [2]; -8.26% in [3]; 0.469% in experiment [4]; 8.2% in experiment [5]; 3.33% in [6]. Moreover, the Percent Effect in experiment [7] is 25.3%; in experiment [8], 5.26%; in experiment [9], 13.2%; in [10], -3.04%.

For the compound `CN(C)S(=O)(=O)N1CCN(C(=O)c2ccc3ccn(C)c3c2)CC1`, the Percent Effect is -5.48% in experiment [1]; 8.11% in [2]; 12% in experiment [3]; 5.72% in experiment [4]; 8.74% in experiment [5]; 13.9% in experiment [6]. The Percent Effect is 5.78% in experiment [7], 2.66% in [8], 9.76% in experiment [9] and -5.25% in [10].
